Experimental data published in article PMC7862700, “An all-to-all approach to the identification of sequence-specific readers for epigenetic DNA modifications on cytosine”.

Tests used:
Test in all cases: DAPPL (digital affinity profiling via proximity ligation, sequencing); 10 mM Tris-HCl pH 7.5, 50 mM NaCl, 1 mM DTT, 4% glycerol, room temperature, 30 min; GST-TFs on glutathione beads, 16-mer random dsDNA library, 0.1% formaldehyde crosslink after washing; high values mean tight binding
[1] = biological target: T1, FLI1 (Homo sapiens, UniProt Q01543 1-452); details: protein: recombinant; tags: N-terminal GST; dsDNA, one strand shown
T1 sequence: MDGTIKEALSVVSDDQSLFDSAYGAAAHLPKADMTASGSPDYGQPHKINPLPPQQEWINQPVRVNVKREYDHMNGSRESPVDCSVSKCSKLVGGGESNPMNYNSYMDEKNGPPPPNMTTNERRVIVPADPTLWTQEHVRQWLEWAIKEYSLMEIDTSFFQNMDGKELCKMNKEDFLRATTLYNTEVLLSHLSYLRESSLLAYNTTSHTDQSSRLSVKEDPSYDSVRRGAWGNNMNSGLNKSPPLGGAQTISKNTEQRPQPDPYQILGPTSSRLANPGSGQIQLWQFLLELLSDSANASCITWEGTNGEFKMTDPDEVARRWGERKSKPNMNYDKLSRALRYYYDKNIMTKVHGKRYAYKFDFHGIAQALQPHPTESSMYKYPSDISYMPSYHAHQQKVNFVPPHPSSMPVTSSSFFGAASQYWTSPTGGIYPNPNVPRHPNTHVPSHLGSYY
Method in brief: (§1)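 After expression in yeast as GST fusions, human transcription factors were bound to glutathione beads, DNA-barcoded and mixed with a tag-only sample. The pools were incubated with 200 nmole of a 16-mer random double-stranded DNA library in Tris/NaCl/DTT/glycerol buffer (30 min, room temperature), washed and crosslinked with 0.1% formaldehyde. Proximity ligation with BsaI/T4 ligase ran for 1 h at 37 °C, before PCR amplification and sequencing on an Illumina NextSeq500. Binding signal is a hexamer's read frequency for a factor divided by its frequency for the tag-only sample.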

[2] = biological target: T2, ELK1 (Homo sapiens, UniProt P19419 1-428); details: protein: recombinant; tags: N-terminal GST; dsDNA, one strand shown
T2 sequence: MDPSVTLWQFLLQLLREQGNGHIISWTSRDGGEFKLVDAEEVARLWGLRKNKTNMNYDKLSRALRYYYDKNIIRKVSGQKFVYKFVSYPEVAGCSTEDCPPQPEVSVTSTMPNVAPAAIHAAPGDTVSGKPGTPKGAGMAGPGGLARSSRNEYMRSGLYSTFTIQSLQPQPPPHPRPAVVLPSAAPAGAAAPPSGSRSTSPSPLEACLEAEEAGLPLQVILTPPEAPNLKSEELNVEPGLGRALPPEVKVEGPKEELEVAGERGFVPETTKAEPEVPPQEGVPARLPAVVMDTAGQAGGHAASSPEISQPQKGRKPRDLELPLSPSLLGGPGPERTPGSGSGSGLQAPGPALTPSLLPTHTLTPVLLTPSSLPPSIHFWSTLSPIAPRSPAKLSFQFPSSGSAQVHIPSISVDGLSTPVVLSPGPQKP
Method in brief: as §1

[3] = biological target: T3, GABPA (Homo sapiens, UniProt Q06546 1-454); details: protein: recombinant; tags: N-terminal GST; dsDNA, one strand shown
T3 sequence: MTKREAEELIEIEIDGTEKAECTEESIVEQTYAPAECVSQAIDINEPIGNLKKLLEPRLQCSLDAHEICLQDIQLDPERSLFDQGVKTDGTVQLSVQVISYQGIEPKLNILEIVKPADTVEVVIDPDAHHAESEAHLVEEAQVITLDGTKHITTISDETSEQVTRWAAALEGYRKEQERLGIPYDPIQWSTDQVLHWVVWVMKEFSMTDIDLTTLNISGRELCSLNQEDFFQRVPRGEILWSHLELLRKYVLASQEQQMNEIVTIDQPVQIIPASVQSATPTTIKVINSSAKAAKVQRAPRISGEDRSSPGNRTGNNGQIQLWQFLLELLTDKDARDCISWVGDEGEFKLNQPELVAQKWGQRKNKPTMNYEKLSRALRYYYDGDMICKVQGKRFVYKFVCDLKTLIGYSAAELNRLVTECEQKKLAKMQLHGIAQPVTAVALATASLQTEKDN
Method in brief: as §1

[4] = biological target: T4, ERG (Homo sapiens, UniProt P11308 1-479); details: protein: recombinant; tags: N-terminal GST; dsDNA, one strand shown
T4 sequence: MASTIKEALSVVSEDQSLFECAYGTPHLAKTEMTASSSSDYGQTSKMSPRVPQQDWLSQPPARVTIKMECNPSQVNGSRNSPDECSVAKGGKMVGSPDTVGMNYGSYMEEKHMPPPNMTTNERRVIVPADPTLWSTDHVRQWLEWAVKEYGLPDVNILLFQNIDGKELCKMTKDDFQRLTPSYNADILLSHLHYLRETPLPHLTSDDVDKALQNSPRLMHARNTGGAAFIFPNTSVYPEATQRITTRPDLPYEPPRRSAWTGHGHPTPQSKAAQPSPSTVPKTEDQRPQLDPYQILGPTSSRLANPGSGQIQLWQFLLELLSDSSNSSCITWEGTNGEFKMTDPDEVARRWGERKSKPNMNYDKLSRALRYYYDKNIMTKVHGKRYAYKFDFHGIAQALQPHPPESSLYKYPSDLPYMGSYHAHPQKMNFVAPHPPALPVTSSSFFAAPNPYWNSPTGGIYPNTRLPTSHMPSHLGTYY
Method in brief: as §1

[5] = biological target: ELF1 (Homo sapiens, UniProt P32519 1-619); details: protein: recombinant; tags: N-terminal GST; dsDNA, one strand shown
Sequence of ELF1 (P32519 whole entry): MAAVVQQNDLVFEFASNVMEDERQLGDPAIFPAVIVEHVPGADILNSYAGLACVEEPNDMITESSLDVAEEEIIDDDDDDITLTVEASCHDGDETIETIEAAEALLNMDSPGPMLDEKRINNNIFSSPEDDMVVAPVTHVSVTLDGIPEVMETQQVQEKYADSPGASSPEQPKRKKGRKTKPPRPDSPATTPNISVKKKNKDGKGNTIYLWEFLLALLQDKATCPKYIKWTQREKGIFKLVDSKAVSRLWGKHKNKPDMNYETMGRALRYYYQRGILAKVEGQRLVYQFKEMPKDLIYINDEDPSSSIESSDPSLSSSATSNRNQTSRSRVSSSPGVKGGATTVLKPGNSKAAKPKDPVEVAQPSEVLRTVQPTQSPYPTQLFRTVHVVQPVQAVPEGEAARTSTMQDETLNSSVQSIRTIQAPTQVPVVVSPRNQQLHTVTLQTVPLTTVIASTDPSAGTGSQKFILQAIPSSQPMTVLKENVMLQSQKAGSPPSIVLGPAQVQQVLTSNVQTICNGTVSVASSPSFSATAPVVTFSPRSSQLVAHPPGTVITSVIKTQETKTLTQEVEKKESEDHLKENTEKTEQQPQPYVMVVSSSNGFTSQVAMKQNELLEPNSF
Method in brief: as §1

[6] = biological target: T5, EHF (Homo sapiens, UniProt Q9NZC4 1-300); details: protein: recombinant; tags: N-terminal GST; dsDNA, one strand shown
T5 sequence: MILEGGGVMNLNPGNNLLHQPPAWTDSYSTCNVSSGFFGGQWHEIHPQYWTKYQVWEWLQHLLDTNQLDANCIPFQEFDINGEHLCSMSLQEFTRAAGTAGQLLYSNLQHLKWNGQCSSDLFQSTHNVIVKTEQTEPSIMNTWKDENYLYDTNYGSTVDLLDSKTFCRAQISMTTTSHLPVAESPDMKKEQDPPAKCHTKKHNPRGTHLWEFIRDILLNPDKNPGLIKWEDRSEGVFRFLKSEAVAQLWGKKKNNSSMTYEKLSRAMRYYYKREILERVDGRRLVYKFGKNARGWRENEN
Method in brief: as §1

[7] = biological target: SPI1 (Homo sapiens, UniProt P17947 1-270); details: protein: recombinant; tags: N-terminal GST; dsDNA, one strand shown
Method in brief: as §1

[8] = biological target: SPIB (Homo sapiens, UniProt Q01892 1-262); details: protein: recombinant; tags: N-terminal GST; dsDNA, one strand shown
Sequence of SPIB (Q01892 whole entry): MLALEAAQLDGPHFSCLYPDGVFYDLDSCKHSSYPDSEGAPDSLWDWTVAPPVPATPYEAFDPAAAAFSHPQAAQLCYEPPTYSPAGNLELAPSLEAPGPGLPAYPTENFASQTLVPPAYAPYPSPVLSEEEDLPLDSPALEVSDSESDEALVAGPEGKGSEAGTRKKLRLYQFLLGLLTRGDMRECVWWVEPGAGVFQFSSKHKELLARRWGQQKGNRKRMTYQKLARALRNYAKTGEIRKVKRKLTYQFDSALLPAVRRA
Method in brief: as §1

[9] = biological target: T6, ELK3 (Homo sapiens, UniProt P41970 1-407); details: protein: recombinant; tags: N-terminal GST; dsDNA, one strand shown
T6 sequence: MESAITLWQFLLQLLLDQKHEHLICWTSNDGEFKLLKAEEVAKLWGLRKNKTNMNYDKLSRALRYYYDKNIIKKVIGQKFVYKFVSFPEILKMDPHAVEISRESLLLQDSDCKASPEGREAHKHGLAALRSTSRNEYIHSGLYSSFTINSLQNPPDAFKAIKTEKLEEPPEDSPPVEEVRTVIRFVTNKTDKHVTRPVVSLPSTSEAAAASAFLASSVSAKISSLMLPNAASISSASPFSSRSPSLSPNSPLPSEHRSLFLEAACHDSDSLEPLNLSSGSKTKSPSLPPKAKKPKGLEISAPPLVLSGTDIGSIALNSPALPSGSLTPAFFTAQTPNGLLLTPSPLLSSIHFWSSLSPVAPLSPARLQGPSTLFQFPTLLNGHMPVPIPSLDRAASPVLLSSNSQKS
Method in brief: as §1

[10] = biological target: T7, FEV (Homo sapiens, UniProt Q99581 1-238); details: protein: recombinant; tags: N-terminal GST; dsDNA, one strand shown
T7 sequence: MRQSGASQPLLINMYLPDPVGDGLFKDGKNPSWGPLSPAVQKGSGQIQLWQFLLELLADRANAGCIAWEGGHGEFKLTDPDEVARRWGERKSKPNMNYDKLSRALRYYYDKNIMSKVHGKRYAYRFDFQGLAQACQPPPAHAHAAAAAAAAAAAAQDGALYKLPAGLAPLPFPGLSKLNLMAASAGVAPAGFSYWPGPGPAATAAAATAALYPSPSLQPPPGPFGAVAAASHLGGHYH
Method in brief: as §1

[11] = biological target: ETV5 (Homo sapiens, UniProt P41161 1-510); details: protein: recombinant; tags: N-terminal GST; dsDNA, one strand shown
Sequence of ETV5 (P41161 whole entry): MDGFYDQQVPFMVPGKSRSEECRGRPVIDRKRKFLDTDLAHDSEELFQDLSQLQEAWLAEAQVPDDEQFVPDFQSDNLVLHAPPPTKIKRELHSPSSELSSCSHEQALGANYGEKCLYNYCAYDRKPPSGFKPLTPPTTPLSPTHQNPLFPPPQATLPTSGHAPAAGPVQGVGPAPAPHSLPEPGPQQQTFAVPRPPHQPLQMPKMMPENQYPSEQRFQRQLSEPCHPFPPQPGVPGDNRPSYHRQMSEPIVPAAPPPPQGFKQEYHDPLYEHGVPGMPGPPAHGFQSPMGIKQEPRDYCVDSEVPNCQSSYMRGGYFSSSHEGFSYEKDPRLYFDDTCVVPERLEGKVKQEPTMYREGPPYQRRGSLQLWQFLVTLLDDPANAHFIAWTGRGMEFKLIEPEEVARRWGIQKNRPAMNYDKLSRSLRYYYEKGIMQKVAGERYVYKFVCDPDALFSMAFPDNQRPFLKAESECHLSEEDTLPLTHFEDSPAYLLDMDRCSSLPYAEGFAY
Method in brief: as §1

[12] = biological target: HSF1 (Homo sapiens, UniProt Q00613 1-529); details: protein: recombinant; tags: N-terminal GST; chain copies: 3; dsDNA, one strand shown
Sequence of HSF1 (Q00613 whole entry): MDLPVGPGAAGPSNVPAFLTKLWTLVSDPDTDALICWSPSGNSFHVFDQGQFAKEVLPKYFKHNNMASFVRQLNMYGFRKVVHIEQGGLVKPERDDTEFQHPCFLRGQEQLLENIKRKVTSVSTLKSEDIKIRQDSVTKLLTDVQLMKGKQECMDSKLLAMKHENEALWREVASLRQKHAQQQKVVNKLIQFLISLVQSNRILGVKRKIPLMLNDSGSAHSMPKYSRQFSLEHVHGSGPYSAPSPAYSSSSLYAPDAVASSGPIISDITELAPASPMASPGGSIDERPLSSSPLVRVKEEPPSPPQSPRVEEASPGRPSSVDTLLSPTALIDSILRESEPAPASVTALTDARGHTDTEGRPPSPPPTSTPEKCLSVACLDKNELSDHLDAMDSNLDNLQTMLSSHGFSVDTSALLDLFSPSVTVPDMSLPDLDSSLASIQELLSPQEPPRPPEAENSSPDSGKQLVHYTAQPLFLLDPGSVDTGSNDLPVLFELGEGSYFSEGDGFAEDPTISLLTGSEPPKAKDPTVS
Method in brief: as §1

[13] = biological target: T8, SPIC (Homo sapiens, UniProt Q8N5J4 1-248); details: protein: recombinant; tags: N-terminal GST; dsDNA, one strand shown
T8 sequence: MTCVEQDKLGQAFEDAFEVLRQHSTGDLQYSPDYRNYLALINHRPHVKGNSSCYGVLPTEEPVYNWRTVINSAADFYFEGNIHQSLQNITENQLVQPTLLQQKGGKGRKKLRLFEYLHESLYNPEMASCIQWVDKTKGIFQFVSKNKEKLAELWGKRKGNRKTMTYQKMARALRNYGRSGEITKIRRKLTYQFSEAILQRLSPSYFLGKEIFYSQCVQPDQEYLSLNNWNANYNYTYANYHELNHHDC
Method in brief: as §1

[14] = biological target: ELF4 (Homo sapiens, UniProt Q99607 1-663); details: protein: recombinant; tags: N-terminal GST; dsDNA, one strand shown
Sequence of ELF4 (Q99607 whole entry): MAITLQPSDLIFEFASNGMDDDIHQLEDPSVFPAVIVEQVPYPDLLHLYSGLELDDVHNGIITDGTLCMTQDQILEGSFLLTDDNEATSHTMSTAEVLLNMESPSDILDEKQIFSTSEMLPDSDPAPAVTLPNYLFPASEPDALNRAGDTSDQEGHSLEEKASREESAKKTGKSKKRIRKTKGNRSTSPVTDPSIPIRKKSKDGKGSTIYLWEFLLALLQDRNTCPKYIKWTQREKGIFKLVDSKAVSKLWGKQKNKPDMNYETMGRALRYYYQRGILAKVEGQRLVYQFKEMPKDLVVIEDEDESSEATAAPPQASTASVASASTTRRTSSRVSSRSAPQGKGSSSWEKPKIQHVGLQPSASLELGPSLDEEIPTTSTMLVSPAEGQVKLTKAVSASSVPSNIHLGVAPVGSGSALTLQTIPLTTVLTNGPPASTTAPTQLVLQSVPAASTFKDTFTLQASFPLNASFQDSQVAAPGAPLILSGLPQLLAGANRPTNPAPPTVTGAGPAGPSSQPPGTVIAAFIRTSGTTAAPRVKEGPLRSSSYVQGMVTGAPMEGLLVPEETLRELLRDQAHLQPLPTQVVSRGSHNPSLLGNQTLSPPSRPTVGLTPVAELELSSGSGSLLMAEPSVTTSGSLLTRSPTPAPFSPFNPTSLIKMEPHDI
Method in brief: as §1

[15] = biological target: T9, ELK4 (Homo sapiens, UniProt P28324-2 1-405); details: protein: recombinant; tags: N-terminal GST; dsDNA, one strand shown
T9 sequence: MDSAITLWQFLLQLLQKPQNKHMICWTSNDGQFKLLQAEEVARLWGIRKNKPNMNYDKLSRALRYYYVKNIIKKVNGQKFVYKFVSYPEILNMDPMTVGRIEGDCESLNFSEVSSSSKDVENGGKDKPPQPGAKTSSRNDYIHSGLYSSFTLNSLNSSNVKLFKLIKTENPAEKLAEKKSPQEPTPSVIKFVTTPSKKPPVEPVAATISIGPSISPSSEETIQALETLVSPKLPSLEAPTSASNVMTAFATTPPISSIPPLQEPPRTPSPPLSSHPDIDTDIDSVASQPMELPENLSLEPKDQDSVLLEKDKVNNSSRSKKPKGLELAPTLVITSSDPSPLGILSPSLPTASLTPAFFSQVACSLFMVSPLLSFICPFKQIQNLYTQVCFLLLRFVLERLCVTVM
Method in brief: as §1

[16] = biological target: T10, ETV2 (Homo sapiens, UniProt O00321 1-342); details: protein: recombinant; tags: N-terminal GST; dsDNA, one strand shown
T10 sequence: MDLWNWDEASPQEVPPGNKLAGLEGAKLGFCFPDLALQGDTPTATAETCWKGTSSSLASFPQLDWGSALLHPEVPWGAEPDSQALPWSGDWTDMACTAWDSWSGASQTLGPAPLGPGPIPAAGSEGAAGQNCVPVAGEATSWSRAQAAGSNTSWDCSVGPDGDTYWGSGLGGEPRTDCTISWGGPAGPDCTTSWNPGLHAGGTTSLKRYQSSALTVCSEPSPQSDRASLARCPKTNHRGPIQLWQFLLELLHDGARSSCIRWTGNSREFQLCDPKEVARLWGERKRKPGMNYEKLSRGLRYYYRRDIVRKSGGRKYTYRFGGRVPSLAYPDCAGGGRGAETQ
Method in brief: as §1

[17] = biological target: T11, ELF3 (Homo sapiens, UniProt P78545 1-371); details: protein: recombinant; tags: N-terminal GST; dsDNA, one strand shown
T11 sequence: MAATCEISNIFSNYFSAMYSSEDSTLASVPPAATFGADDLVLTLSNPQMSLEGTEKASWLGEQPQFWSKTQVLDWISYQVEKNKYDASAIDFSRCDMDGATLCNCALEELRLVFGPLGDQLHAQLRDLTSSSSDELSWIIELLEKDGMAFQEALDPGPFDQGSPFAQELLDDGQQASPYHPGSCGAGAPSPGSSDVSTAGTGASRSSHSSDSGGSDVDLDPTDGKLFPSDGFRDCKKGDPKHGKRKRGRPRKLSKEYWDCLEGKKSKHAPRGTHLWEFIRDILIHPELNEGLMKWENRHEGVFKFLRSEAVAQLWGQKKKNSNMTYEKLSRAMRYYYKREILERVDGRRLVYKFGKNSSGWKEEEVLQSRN
Method in brief: as §1

[18] = biological target: CRX (Homo sapiens, UniProt O43186 1-299); details: protein: recombinant; tags: N-terminal GST; dsDNA, one strand shown
Sequence of CRX (O43186 whole entry): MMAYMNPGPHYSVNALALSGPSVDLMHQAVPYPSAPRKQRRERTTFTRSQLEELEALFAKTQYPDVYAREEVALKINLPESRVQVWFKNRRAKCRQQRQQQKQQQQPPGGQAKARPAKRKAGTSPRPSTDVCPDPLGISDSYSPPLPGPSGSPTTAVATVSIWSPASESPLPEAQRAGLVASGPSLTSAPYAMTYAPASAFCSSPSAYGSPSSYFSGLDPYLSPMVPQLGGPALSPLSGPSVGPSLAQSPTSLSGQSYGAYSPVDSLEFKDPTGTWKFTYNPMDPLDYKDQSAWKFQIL
Method in brief: as §1

[19] = biological target: ETV1 (Homo sapiens, UniProt P50549 1-477); details: protein: recombinant; tags: N-terminal GST; dsDNA, one strand shown
Sequence of ETV1 (P50549 whole entry): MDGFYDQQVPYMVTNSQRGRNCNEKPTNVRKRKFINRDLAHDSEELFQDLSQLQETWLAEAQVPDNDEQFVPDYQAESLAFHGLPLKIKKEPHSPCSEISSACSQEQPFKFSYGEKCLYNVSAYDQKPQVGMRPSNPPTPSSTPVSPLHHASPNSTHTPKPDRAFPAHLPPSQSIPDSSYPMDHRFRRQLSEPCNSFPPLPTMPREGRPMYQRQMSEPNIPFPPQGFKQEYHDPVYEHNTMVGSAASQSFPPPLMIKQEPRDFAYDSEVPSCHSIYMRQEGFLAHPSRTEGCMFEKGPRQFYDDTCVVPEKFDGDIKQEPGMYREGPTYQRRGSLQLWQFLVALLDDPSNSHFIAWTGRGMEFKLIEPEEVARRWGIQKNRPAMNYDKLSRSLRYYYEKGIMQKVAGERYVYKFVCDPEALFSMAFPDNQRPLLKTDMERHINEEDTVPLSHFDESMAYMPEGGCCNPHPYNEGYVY
Method in brief: as §1

## TGTCCT
[1]
  binding signal: 1.37 fold enrichment (6-mer frequency, TF over GST control)
[2]
  binding signal: 1.38 fold enrichment (6-mer frequency, TF over GST control)
[3]
  binding signal: 1.58 fold enrichment (6-mer frequency, TF over GST control)
[4]
  binding signal: 1.38 fold enrichment (6-mer frequency, TF over GST control)
[5]
  binding signal: 1.5 fold enrichment (6-mer frequency, TF over GST control)
[6]
  binding signal: 1.52 fold enrichment (6-mer frequency, TF over GST control)
[7]
  binding signal: 1.44 fold enrichment (6-mer frequency, TF over GST control)
[8]
  binding signal: 1.54 fold enrichment (6-mer frequency, TF over GST control)
[9]
  binding signal: 1.41 fold enrichment (6-mer frequency, TF over GST control)
[10]
  binding signal: 1.45 fold enrichment (6-mer frequency, TF over GST control)
[11]
  binding signal: 1.56 fold enrichment (6-mer frequency, TF over GST control)
[12]
  binding signal: 1.06 fold enrichment (6-mer frequency, TF over GST control)
[13]
  binding signal: 1.53 fold enrichment (6-mer frequency, TF over GST control)
[14]
  binding signal: 1.4 fold enrichment (6-mer frequency, TF over GST control)
[15]
  binding signal: 1.28 fold enrichment (6-mer frequency, TF over GST control)
[16]
  binding signal: 1.67 fold enrichment (6-mer frequency, TF over GST control)
[17]
  binding signal: 1.46 fold enrichment (6-mer frequency, TF over GST control)
[18]
  binding signal: 1.12 fold enrichment (6-mer frequency, TF over GST control)
[19]
  binding signal: 1.55 fold enrichment (6-mer frequency, TF over GST control)
